In the library only some 1.2% were active in any assay of this set; here they are far more common.
gsp antag – antagonizes gsp, the McCune-Albright syndrome mutation | 340,000 tested, 0.4% active | Potency, µM (series often up to 76.9 µM), for the others: at the highest dose activity change, negative = inhibition, actives largely listed as inhibitors | gsp-mutant cells, cAMP HTRF, 30 min; calls by dose curve; cell line not stated here;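 also: intracellular cAMP measured with PDE inhibitor Ro 20-1724 present during compound exposure; potency is read from the fitted curve at half-maximal effect; % is scaled to controls: 0 for no effect and ±100 for the full control effect; nearly all actives have a fitted effect of over 65% in size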
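HTRF cAMP measurement after 30 min RT detection following 30 min, 37C compound treatment alongside […] (added as 300 uM solution) in G418-selected cells seeded at 2000/well and grown 16–24 h.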
RXFP1 antagonist – RXFP1 (human) relaxin receptor antagonism; 350,000 tested, 0.59% active; HEK293-RXFP1, relaxin-stimulated cAMP HTRF, 30 min; active compounds read low; activity change, negative = inhibition, % at 57.5 µM; Q9HBX9;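 active = activity change of -60% or lower, but not beyond a set lower limit; inconclusive = change between -60% and -40%, or beyond the set limit; inactive = change above -40%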; also: % is scaled to controls: 0 for no effect and ±100 for the full control effect
Target sequence (Q9HBX9 whole entry, looked up): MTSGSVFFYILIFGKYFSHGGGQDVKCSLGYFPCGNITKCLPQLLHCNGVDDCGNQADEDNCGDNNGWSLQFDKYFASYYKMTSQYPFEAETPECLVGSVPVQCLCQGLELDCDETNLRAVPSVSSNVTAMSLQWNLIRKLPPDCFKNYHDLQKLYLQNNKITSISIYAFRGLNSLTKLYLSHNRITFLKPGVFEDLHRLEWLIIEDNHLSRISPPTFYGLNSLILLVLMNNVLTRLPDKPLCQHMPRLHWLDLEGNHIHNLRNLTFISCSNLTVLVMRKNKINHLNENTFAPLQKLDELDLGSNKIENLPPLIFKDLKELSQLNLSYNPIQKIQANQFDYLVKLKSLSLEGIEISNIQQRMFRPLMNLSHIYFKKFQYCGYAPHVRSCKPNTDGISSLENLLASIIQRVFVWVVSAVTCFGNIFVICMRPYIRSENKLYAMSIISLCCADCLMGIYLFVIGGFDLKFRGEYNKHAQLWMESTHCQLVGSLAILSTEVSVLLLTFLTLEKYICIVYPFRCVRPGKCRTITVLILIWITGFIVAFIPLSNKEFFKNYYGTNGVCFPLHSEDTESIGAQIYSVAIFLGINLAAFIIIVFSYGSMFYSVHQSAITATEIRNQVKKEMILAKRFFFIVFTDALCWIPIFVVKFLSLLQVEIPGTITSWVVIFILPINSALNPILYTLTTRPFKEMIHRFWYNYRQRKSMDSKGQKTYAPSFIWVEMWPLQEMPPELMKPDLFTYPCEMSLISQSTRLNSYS
gsp agonist – agonists of gsp mutant (McCune-Albright syndrome). 340,000 tested, 0.13% active. gsp mutant cells, cAMP HTRF, 30 min. Potency, µM (top dose mostly 76.9 µM), without a hit: at the top dose activation (cAMP increase), hits mostly activators; active = well fitted activation curve with a large enough effect; inconclusive = small, poorly fitted or top-dose-only effect, or another doubt; inactive = no such curve, though single readings can be large or run the other way; cell line not stated here;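 also: phosphodiesterase inhibitor Ro 20-1724 added with compounds to block cAMP breakdown; potency is read from the fitted curve at half-maximal effect; nearly all actives have a fitted effect of over 60% in size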
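Cells stably selected in G418 were plated at 2000/well, grown 16-24 hr, then given compounds in DMSO with the PDE inhibitor […] (300 uM solution added) for 30 min at 37C; cAMP was read by HTRF.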
pAkt inh – Akt phosphorylation inhibition | Neuro2A IGF-stimulated pAkt S473 HTRF, 20 min; active compounds read low | activity change, % for hits at 50 µM | 360,000 tested, 0.32% active | AID 651550; in the data active = activity change below about -80%; inconclusive = mostly about -51% to -80%; also: % is scaled to controls: 0 for no effect and ±100 for the full control effect
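Neuro2A cells in DMEM with 0.5% FBS, overnight at 37 deg C, given compound at single 50 µM final, then IGF (6 nM final) for 20 min at 37 deg C. Lysed; phospho-Akt Ser473 by HTRF after 24 h, 665/615 ratio.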
RXFP1 agonist – RXFP1 (human) receptor agonism; HEK293T-RXFP1 cAMP TR-FRET, 30 min; response scale: percent of porcine relaxin response, buffer zero; 370,000 tested, 0.3% active; Q9HBX9; Potency, µM (series often up to 57.5 µM), inactives show at the highest dose activation, actives largely listed as activators; active = well fitted activation curve with a large enough effect; inconclusive = small, poorly fitted or top-dose-only effect; also: potency is read from the fitted curve at half-maximal effect; % is scaled to controls: 0 for no effect and ±100 for the full control effect; nearly all actives have a fitted effect of over 60% in size
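cAMP rise read by TR-FRET after 30 min, 37C compound exposure (up to 58 uM) in RXFP1-transfected HEK293 cells with Ro 20174 present. EC50 from Hill-equation fits, with 29 nM porcine relaxin as 100% and buffer as basal.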
An asterisk follows results filed as active; [ ] = dose if it differs, or a comment.

`CC(C)c1nn2c(=O)cc(COC(=O)c3ccc(NC(=O)CCc4ccccc4)cc3)nc2s1` gave RXFP1 antagonist -4.6 and RXFP1 agonist 18.4%.
Screening O=P(CCCCCCCCCP(=O)(c1ccccc1)c1ccccc1)(c1ccccc1)c1ccccc1 returned gsp antag 39.8µM*, RXFP1 antagonist -72.2*, gsp agonist -25.7%, pAkt inh inactive and RXFP1 agonist -0.5%.
For O=C(c1cccn1-c1nnc(N2CCCC2)s1)N1CCN(c2ccc(F)cc2)CC1 the results were RXFP1 antagonist -13.0 and RXFP1 agonist 9.6%.
Screening COc1ccc(CCNC(=O)CCCn2nc(C)n3ccnc3c2=O)cc1OC returned gsp antag 18.0%, RXFP1 antagonist -4.2, gsp agonist inconclusive, pAkt inh inactive and RXFP1 agonist inconclusive.
`CCOC(=O)c1c(NC(=O)c2cc(-c3cccc(Cl)c3)on2)sc(C(C)=O)c1C` gave RXFP1 antagonist 3.7 and RXFP1 agonist 14.6%.
For Cc1ccccc1NC(=O)C(=O)NCC(c1ccc2c(c1)OCO2)N1CCN(c2ccccc2)CC1 (centres undefined) the results were RXFP1 antagonist -2.9 and RXFP1 agonist -1.0%.
Screening O=C(Nc1ccc(C(=O)c2ccccc2)cc1)c1ccccc1 returned gsp antag 39.8µM*, RXFP1 antagonist -31.2, gsp agonist -0.2%[15.4 µM], pAkt inh inactive and RXFP1 agonist 3.7%.
Cn1c(=O)c(C(=O)COc2ccc(C#N)cc2)c(N)n(Cc2ccccc2)c1=O was read as gsp antag -0.6%, RXFP1 antagonist 31.3, gsp agonist inconclusive, pAkt inh inactive and RXFP1 agonist 17.8µM*.
`COc1ccc(N2CCN(C(=O)C(C)n3nc(C)c4sc5ccccc5c4c3=O)CC2)cc1` (centres undefined) gave RXFP1 antagonist -18.7 and RXFP1 agonist 12.0%.
For CSc1cccc(NC(=O)CC(c2ccc(F)cc2)N2Cc3ccccc3C2=O)c1 (centres undefined) the results were RXFP1 antagonist 17.2 and RXFP1 agonist 0.0%.
`Cc1nc(SCC(=O)NC2CC2)c2c(C)c(C)sc2n1` gave gsp antag -4.1%, RXFP1 antagonist -6.0, gsp agonist 10.1%[15.4 µM], pAkt inh inactive and RXFP1 agonist 15.7%.
O=C(CSc1ccccc1)N1CCc2c([nH]c3ccccc23)C1c1ccc(Cl)cc1 (centres undefined) was read as RXFP1 antagonist -6.4 and RXFP1 agonist 0.5%.
For O=C(O)[C@H](O)[C@@H](O)[C@H](O[C@@H]1O[C@H](CO)[C@H](O)[C@H](O)[C@H]1O)[C@H](O)CO the results were RXFP1 antagonist -6.2.
`Cc1cccc(NC(=O)C2CCN(S(=O)(=O)c3c(C)c(C)cc(C)c3C)CC2)n1` gave gsp antag -7.1%, RXFP1 antagonist -78.8*, gsp agonist 33.6%, pAkt inh inactive and RXFP1 agonist -1.9%.
`CCCCOc1ccc(S(=O)(=O)Nc2cccc(-c3ccc(N4CCOCC4)nn3)c2)cc1` gave RXFP1 antagonist -16.7 and RXFP1 agonist 1.6%.
`COc1cc(/C=C(\C#N)c2nc3ccc(C)cc3[nH]2)cc([N+](=O)[O-])c1O` gave gsp antag 25.1µM*, RXFP1 antagonist -18.8, gsp agonist -35.1%, pAkt inh inactive and RXFP1 agonist -3.0%.
Screening CCN1CCN(c2ccc(S(=O)(=O)N3CCOCC3)cc2NC(=O)c2cccc([N+](=O)[O-])c2)CC1 returned gsp antag 9.1%, RXFP1 antagonist -4.5, gsp agonist 25.1µM* and pAkt inh inactive.
Screening COC(=O)CN(c1ccc(C)c(Cl)c1)S(C)(=O)=O returned gsp antag -37.1%, RXFP1 antagonist -16.5, gsp agonist 14.5%, pAkt inh -90.5%* and RXFP1 agonist -0.9%.
`CCC(C)(C(=O)NC1CCCCC1)N(Cc1ccco1)C(=O)c1ccccn1` (centres undefined) gave gsp antag 4.3%, RXFP1 antagonist -4.3, gsp agonist -9.5%, pAkt inh -107.3%* and RXFP1 agonist 3.1%.
`CCOC(=O)N1CCN(S(=O)(=O)c2ccc(C)c(C)c2)CC1` gave gsp antag 8.4%, RXFP1 antagonist 0.6, gsp agonist 4.5%, pAkt inh -99.0%* and RXFP1 agonist 0.0%.
`Cc1c(C(=O)NC2CCCCC2C)oc2ccccc12` (centres undefined) gave gsp antag 7.08µM*, RXFP1 antagonist -6.0, gsp agonist inconclusive, pAkt inh inactive and RXFP1 agonist 0.4%.
CC1(C)[C@@H](OC(=O)CCC(=O)O)CC[C@]2(C)[C@H]3C(=O)C=C4[C@@H]5C[C@@](C)(C(=O)O)CC[C@]5(C)CC[C@@]4(C)[C@]3(C)CC[C@@H]12 was read as RXFP1 antagonist -37.5.
`CCOC(=O)c1cc(-c2ccccc2)n(-c2cccc(C(=O)Nc3ccc(OC)cc3)c2)c1C` gave RXFP1 antagonist -5.4 and RXFP1 agonist 3.2%.
Screening COC(=O)c1ccccc1NC(=O)NCCc1c(C)nn(C)c1C returned RXFP1 agonist -1.2%.
`O=C(CCCSc1ccc(Cl)cc1)Nc1cc(S(=O)(=O)N2CCOCC2)ccc1O` gave gsp antag 31.6µM*, RXFP1 antagonist -8.0, gsp agonist -28.4%, pAkt inh inactive and RXFP1 agonist -0.2%.
For CCCCCCn1c2c(c(=N)c3c1CCC3)CCC2 the results were gsp antag 35.5µM*, RXFP1 antagonist 7.8, gsp agonist 16.2%, pAkt inh inactive and RXFP1 agonist 2.8%.
Screening O=C1CCCC2=C1C(Cc1ccccc1)C1=C(CCCC1=O)O2 returned gsp antag -9.5%, RXFP1 antagonist -0.4, gsp agonist -4.9%, pAkt inh -118.4%* and RXFP1 agonist 0.2%.
O=[n+]1c2c(n([O-])c3cc(F)c(N4CCCC4)cc31)CCC2 was read as gsp antag 39.8µM*, RXFP1 antagonist -2.9, gsp agonist 21.2% and pAkt inh inactive.
COC(=O)c1ccc(NC(=O)C2CC(=O)N(c3ccc(C)cc3)C2)cc1 (centres undefined) was read as gsp antag 17.5%, RXFP1 antagonist 8.9, gsp agonist -10.2%, pAkt inh inactive and RXFP1 agonist 0.1%.
`Cc1ccc(C)c(N2CCN(C(=O)CCn3c(=S)[nH]c4cc5c(cc4c3=O)OCO5)CC2)c1` gave gsp antag 7.3%, RXFP1 antagonist -68.1*, gsp agonist inconclusive and RXFP1 agonist 1.5%.
CCOC(=O)c1ccc(NC(=O)Cc2coc3cc(C)cc(C)c23)cc1 was read as RXFP1 antagonist -35.6 and RXFP1 agonist -0.6%.

High-throughput results deposited in PubChem by National Center for Advancing Translational Sciences (NCATS).
